Gal4-VP16 FLuc = Gal4-VP16 reporter inhibition counter-screen; Drosophila S2 Gal4-VP16 UAS-luciferase, luminescence, 20 h; Potency, µM (titrated, usually from 53.6 µM), for the others: at the highest dose activity, negative = inhibition, actives largely listed as inhibitors; 310,000 compounds, 3.5% hits; AID 2546;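 also: Gal4-VP16 expression switched on by copper sulfate through the metallothionein promoter; nearly all actives have a fitted effect of over 50% in size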
TDP1 cell noCPT = qHTS for Inhibitors of human tyrosyl-DNA phosphodiesterase 1 (TDP1): qHTS in cells in absence of CPT. DT40 Tdp1-/- hTDP1 cells, no CPT, ATP luminescence, 48 h. Potency, µM (series often up to 46.2 µM), for inactives: top-dose activity change, negative = growth inhibition, most hits filed as inhibitors. 420,000 compounds, 15% hits. AID 686978, 2013; also: nearly all actives have a fitted effect of over 55% in size
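Growth kinetics read by CellTiter-Glo luminescence after ≥48 hr at 37 °C. Cells: DT40 Tdp1-/- stably carrying human TDP1, 400 per well, compound exposure in the absence of CPT (DMSO vehicle).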
TDP1 inh = inhibitors of human tyrosyl-DNA phosphodiesterase TDP1; Potency, µM (top dose mostly 130 µM), inactives show at the highest dose activity change, negative = inhibition, usual class: inhibitors; Q9NUW8; 350,000 compounds, 0.28% hits; recombinant TDP1, AlphaScreen DNA substrate cleavage; also: nearly all actives have a fitted effect of over 40% in size
Target sequence (Q9NUW8 whole entry, looked up): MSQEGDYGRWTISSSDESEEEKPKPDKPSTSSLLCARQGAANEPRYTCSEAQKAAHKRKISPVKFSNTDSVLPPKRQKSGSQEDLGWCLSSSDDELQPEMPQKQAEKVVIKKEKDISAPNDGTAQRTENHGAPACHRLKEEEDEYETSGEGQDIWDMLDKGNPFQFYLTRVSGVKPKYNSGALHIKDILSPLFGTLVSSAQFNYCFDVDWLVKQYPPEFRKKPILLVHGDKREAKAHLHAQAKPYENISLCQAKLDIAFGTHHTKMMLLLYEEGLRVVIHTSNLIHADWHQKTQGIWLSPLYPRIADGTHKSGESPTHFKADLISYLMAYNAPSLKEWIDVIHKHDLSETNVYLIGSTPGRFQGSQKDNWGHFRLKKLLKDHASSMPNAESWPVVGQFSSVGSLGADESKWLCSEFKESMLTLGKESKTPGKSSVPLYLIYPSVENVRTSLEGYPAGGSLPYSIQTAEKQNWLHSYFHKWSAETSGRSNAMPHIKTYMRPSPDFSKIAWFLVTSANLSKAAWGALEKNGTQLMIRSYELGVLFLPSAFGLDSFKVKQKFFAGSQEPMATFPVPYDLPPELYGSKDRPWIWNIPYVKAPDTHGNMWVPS
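Recombinant E. coli-expressed Tdp1 (1 nM) preincubated with compound 15 min at RT, then 5'-biotin/3'-phosphotyrosine-FITC DNA substrate (15 nM) added for 5 min. AlphaScreen beads (10 ug/ml) added, 10 min RT; tyrosine-FITC cleavage read as signal loss.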
RORg inh = blocks mouse ROR gamma transcriptional activity; P51450; Drosophila S2 Gal4-RORgamma UAS-luciferase reporter, 20 h; Potency, µM (titrated, usually from 53.6 µM), without a hit: top-dose activity change, negative = inhibition, actives largely listed as inhibitors; 310,000 compounds, 5.4% hits; also: nearly all actives have a fitted effect of over 60% in size
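Drosophila S2 cells stably expressing Gal4-DBD/mouse RORγ fusion under metallothionein promoter plus UAS-luciferase; compound 1 h, then 700 uM CuSO4 induction for 20 h at ambient temperature; inhibition read as reduced luminescence.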
DT40 TDP1 CPT = DT40-hTDP1 cell growth loss with CPT. chicken DT40 Tdp1-/-;hTDP1 cells + 20 nM CPT, ATP luminescence, 48 h. Potency, µM (doses to about 46.2 µM), for inactives: at the highest dose activity change, negative = growth inhibition, usual class: inhibitors. 420,000 compounds, 12% hits. AID 686979; also: nearly all actives have a fitted effect of over 55% in size
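Chicken DT40 Tdp1-/- cells complemented with human TDP1, 400 cells/well, exposed to compounds plus 20 nM camptothecin for at least 48 h at 37 C; viability read as ATP content by CellTiter-Glo luminescence.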
Active calls of the source: *; [ ] = remark or other dose. Compounds with a hit are over-represented: about 19% of the library has one in this group of screens. Calls follow the shape of the dose curve; as a rule, active = well fitted curve in the direction sought with a large enough effect; inconclusive = small, poorly fitted or top-dose-only effect, or another doubt; inactive = no such curve, though single readings can be large; an effect the other way counts as inactive or inconclusive. % is scaled to controls: 0 for no effect and ±100 for the full control effect; potency is read from the fitted curve at half-maximal effect.

How did Cc1c(C(C)C)c(=O)n(-c2ccc(S(=O)(=O)NCc3ccccc3)cc2)n1C do in these assays?
Gal4-VP16 FLuc: 7.94µM*; TDP1 cell noCPT: 8.2µM*; TDP1 inh: 8.1%; RORg inh: inconclusive; DT40 TDP1 CPT: inconclusive

Results for COc1cc(/C=C(/NC(=O)c2ccccc2)C(=O)N2CCN(C)CC2)c([N+](=O)[O-])cc1OC ?
Gal4-VP16 FLuc: -7.3%; TDP1 cell noCPT: 2.2%; TDP1 inh: -5.5%; RORg inh: -2.5%; DT40 TDP1 CPT: 4.2%

How did O=C(NC1=NCCS1)C1COc2ccccc2O1 (stereo not given) do in these assays?
Gal4-VP16 FLuc: 4.47µM*; TDP1 cell noCPT: -10.2%; TDP1 inh: 2.9%; RORg inh: 6.31µM*; DT40 TDP1 CPT: -25.7%

Results for NS(=O)(=O)c1ccc(NNC(=O)c2ccccc2C(=O)O)cc1 ?
Gal4-VP16 FLuc: 4.2%; TDP1 cell noCPT: -9.9%; RORg inh: 7.1%; DT40 TDP1 CPT: 16.7%

Results for COc1ccc(-n2nc(C(=O)NCC(=O)N3CCN(c4ccccc4F)CC3)c3ccccc3c2=O)cc1 ?
Gal4-VP16 FLuc: inconclusive; TDP1 cell noCPT: 23.1µM*; TDP1 inh: 5.1%; RORg inh: inconclusive; DT40 TDP1 CPT: 18.4µM*

Results for O=[N+]([O-])c1ccc(S(=O)Cc2ccccc2)c([N+](=O)[O-])c1 (stereo not given) ?
TDP1 cell noCPT: 0.581µM*; DT40 TDP1 CPT: 0.461µM*

How did CCc1ccccc1NC(=O)N1CCC(NC(=O)C(Cc2ccc(OC)c(OC)c2)NC(C)=O)CC1 (stereo not given) do in these assays?
Gal4-VP16 FLuc: 3.3%; TDP1 cell noCPT: 6.3%; TDP1 inh: 3.1%; RORg inh: 0.7%; DT40 TDP1 CPT: 2.2%

Results for O=C(CN1C(=O)NC(Cc2ccccc2)C1=O)Nc1ccc(F)c(F)c1F (stereo not given) ?
TDP1 cell noCPT: -7.2%; TDP1 inh: -1.4%[56.1 µM]; DT40 TDP1 CPT: 15.8%

Results for COc1cc2ccccc2cc1C(=O)N(CCN(C)C)c1nc2c(C)cccc2s1 ?
Gal4-VP16 FLuc: 0.0%; TDP1 cell noCPT: 23.1µM*; TDP1 inh: 14.5%; RORg inh: -2.8%; DT40 TDP1 CPT: 16.4µM*

How did Cc1ccccc1NC(=S)N(Cc1ccccc1)Cc1cccs1 do in these assays?
Gal4-VP16 FLuc: -8.7%; TDP1 cell noCPT: 2.0%; TDP1 inh: -1.2%; RORg inh: 10µM*; DT40 TDP1 CPT: -20.6%

How did Cc1ccc(CCNc2ncnc3onc(-c4ccc(F)cc4)c23)cc1 do in these assays?
TDP1 cell noCPT: 2.2%; TDP1 inh: 4.2%; DT40 TDP1 CPT: -1.1%

What do the screens show for `S=C(NC1CCCCC1)N(CCc1ccccc1)CCc1ccccc1`?
Gal4-VP16 FLuc: 10µM*; TDP1 cell noCPT: inconclusive; TDP1 inh: -5.5%; RORg inh: 10µM*; DT40 TDP1 CPT: inconclusive

Results for CCCCC[C@H]1CN(Cc2ccccc2)C(=O)[C@@H]1CC(=O)NCc1ccccc1 ?
Gal4-VP16 FLuc: 0.0%; TDP1 cell noCPT: 14.1µM*; RORg inh: 33.6%; DT40 TDP1 CPT: 11.2µM*

Results for COCCn1c(=O)[nH]c2cc(C(=O)N3CCN(c4ccccc4)CC3)ccc2c1=O ?
Gal4-VP16 FLuc: 3.0%; TDP1 cell noCPT: inconclusive; TDP1 inh: 6.8%; RORg inh: 0.1%; DT40 TDP1 CPT: -29.3%

Results for Cc1noc(C)c1C(=O)OC(C)C(=O)NC(C)c1ccc(Cl)cc1Cl (stereo not given) ?
TDP1 cell noCPT: inconclusive; TDP1 inh: -2.8%; DT40 TDP1 CPT: inconclusive

What do the screens show for `Cc1n[nH]c(C)c1CCCCOc1ccccc1`?
Gal4-VP16 FLuc: inconclusive; TDP1 cell noCPT: inconclusive; TDP1 inh: 10.3%; RORg inh: 15.8µM*; DT40 TDP1 CPT: inconclusive

What do the screens show for `Cc1ccc(C)n1-c1nnc(N2CCC(C(=O)Nc3ccccc3Br)CC2)s1`?
TDP1 cell noCPT: 16.4µM*; TDP1 inh: 0.0%; DT40 TDP1 CPT: inconclusive

Results for CCOC(=O)C1CCCN(c2c(C(=O)c3ccccc3)cnc3ccccc23)C1 (stereo not given) ?
Gal4-VP16 FLuc: 14.0%; TDP1 cell noCPT: -29.4%; TDP1 inh: 4.9%; RORg inh: -3.2%; DT40 TDP1 CPT: -9.5%

How did O=C1C=C(c2ccccc2Oc2ccccc2)C[C@@H](c2ccc3c(c2)OCO3)C1 do in these assays?
TDP1 cell noCPT: inconclusive; TDP1 inh: 0.7%; DT40 TDP1 CPT: 16.4µM*

What do the screens show for `COc1ccccc1NC(=O)CCc1c(C)nc2c(-c3ccc(F)cc3)c(C)nn2c1C`?
Gal4-VP16 FLuc: -1.2%; TDP1 cell noCPT: inconclusive; RORg inh: 32.8%; DT40 TDP1 CPT: 14.6µM*

How did Cc1cc(C)n2nc(Cc3ccccc3)nc2n1 do in these assays?
Gal4-VP16 FLuc: -1.6%; TDP1 cell noCPT: -29.7%; TDP1 inh: 4.4%; RORg inh: inconclusive; DT40 TDP1 CPT: -3.8%

What do the screens show for `CC(C)Oc1ccc(CNC(=O)c2ccc(NC(=O)c3nsc4ccccc34)cc2)cc1`?
TDP1 cell noCPT: 18.4µM*; TDP1 inh: -5.4%; DT40 TDP1 CPT: 20.6µM*

How did O=C(c1c[nH]c(C(=O)C(Cl)(Cl)Cl)c1)c1ccc(F)cc1Cl do in these assays?
Gal4-VP16 FLuc: inconclusive; TDP1 cell noCPT: 13µM*; TDP1 inh: 5.5%; RORg inh: inconclusive; DT40 TDP1 CPT: inconclusive

What do the screens show for `CN(C)S(=O)(=O)c1cccc(NC(=O)COC(=O)c2cccc(S(=O)(=O)N3CCc4ccccc4C3)c2)c1`?
Gal4-VP16 FLuc: 1.8%; TDP1 cell noCPT: inconclusive; TDP1 inh: 2.8%; RORg inh: -5.1%; DT40 TDP1 CPT: inconclusive

How did CCOC(=O)c1cnc2ccc(C(=O)OC)cc2c1NCCN1CCOCC1 do in these assays?
Gal4-VP16 FLuc: -2.7%; TDP1 cell noCPT: -18.3%; TDP1 inh: 2.1%; RORg inh: -8.7%; DT40 TDP1 CPT: inconclusive

How did COc1ccc(-c2c(-c3ccsc3)oc3ccc(N4CCOCC4)cc23)cn1 do in these assays?
TDP1 cell noCPT: 16.4µM*; DT40 TDP1 CPT: inconclusive

What do the screens show for `COc1cc(S(=O)(=O)Nc2ccccc2)ccc1N=Cc1c(C)[nH]n(-c2ccc(C)cc2)c1=O`?
Gal4-VP16 FLuc: -9.8%; TDP1 inh: 5.7%; RORg inh: 43.1%

How did COc1ccc2c(c1)c1nc3ccccc3nc1n2Cc1ccc(OC)c(OC)c1 do in these assays?
Gal4-VP16 FLuc: inconclusive; TDP1 cell noCPT: inconclusive; TDP1 inh: 0.6%; RORg inh: inconclusive; DT40 TDP1 CPT: inconclusive

How did CCOC(=O)N1CCN(c2nc(C(F)(F)F)nc3c(C)cc(C)cc23)CC1 do in these assays?
Gal4-VP16 FLuc: 20µM*; TDP1 cell noCPT: inconclusive; TDP1 inh: -4.1%; RORg inh: inconclusive; DT40 TDP1 CPT: -19.2%

Screening results as filed in PubChem BioAssay.
